Source: PubChem
This is a sample that favours compounds with a hit; in the whole collection about 18% have one here.
RORgamma inh – blocks mouse ROR gamma transcriptional activity. P51450. Drosophila S2 Gal4-RORgamma UAS-luciferase reporter, 20 h. Potency, µM (titrated, usually from 53.6 µM), for inactives: top-dose activity change, negative = inhibition, usual class: inhibitors. 310,000 compounds, 5.4% hits. AID 2551; further: potency means the concentration at half of the fitted maximal effect; nearly all actives have a fitted effect of over 60% in size
Target sequence (P51450 whole entry, looked up, the tested form may be a part): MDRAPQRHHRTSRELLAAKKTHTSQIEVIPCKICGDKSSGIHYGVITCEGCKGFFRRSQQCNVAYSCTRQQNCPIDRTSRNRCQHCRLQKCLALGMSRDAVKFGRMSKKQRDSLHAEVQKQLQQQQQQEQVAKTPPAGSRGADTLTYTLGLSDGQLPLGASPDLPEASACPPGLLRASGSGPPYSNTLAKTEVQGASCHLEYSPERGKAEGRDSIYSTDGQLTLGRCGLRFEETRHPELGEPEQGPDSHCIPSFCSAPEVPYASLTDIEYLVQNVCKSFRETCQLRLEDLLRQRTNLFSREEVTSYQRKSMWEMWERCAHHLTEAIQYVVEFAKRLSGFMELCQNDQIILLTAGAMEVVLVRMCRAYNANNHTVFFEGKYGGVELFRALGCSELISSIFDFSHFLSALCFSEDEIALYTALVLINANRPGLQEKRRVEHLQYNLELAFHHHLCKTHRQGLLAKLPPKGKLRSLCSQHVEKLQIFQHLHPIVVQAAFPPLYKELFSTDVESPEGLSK
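Drosophila Schneider cells stably carrying a metallothionein-driven Gal4 DBD–ROR gamma fusion and a UAS-Photinus luciferase reporter were exposed to compound for 1 hr, then induced with copper sulfate (700 uM final) for 20 hr at ambient temperature before luminescence reading.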
DT40 TDP1 CPT – DT40-hTDP1 cell growth loss with CPT; chicken DT40 Tdp1-/-;hTDP1 cells + 20 nM CPT, ATP luminescence, 48 h; Potency, µM (titrated, usually from 46.2 µM), for inactives: at the top dose activity change, negative = growth inhibition, hits mostly inhibitors; 420,000 compounds, 12% hits; AID 686979; further: potency means the concentration at half of the fitted maximal effect; nearly all actives have a fitted effect of over 55% in size
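Chicken DT40 Tdp1-/- cells stably complemented with human TDP1 were seeded at 400 cells/well in medium containing 20 nM camptothecin, exposed to pin-transferred compounds, and grown at 37 °C for at least 48 hr. Viability was read as ATP luminescence.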
Gal4-VP16 FLuc – counter-screen for ROR gamma inhibitors: Gal4-VP16 reporter; Drosophila S2 Gal4-VP16 UAS-luciferase, luminescence, 20 h; Potency, µM (highest dose often 53.6 µM), for the others: at the top dose activity, negative = inhibition, most hits filed as inhibitors; 310,000 compounds, 3.5% hits; AID 2546;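 further: Gal4-VP16 expression switched on by copper sulfate through the metallothionein promoter; potency means the concentration at half of the fitted maximal effect; nearly all actives have a fitted effect of over 50% in size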
LDHA block – inhibitors of human lactate dehydrogenase A; 480,000 compounds, 0.15% hits; purified LDHA, NADH/diaphorase-resazurin fluorescence; stronger effect = lower value; activity change, % (values are at about 110 or 230 µM); P00338; in the data active means activity change below about -30%; inconclusive means mostly about -25% to -30%;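 further: plate controls were DMSO wells for no effect and wells without enzyme for full effect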
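Human LDH5 (2 nM) was incubated with 0.06 mM NADH and 0.2 mM pyruvate for 5 min at room temperature in Tris pH 7.4. Remaining NADH was coupled through diaphorase/resazurin, and resorufin fluorescence was read at 0 and 20 min.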
IL1B secr inh – inhibitors of inflammasome signaling (IL-1 beta secretion) | 360,000 compounds, 4.7% hits | THP-1 LPS/ATP IL-1B secretion, AlphaLISA, 16 h; stronger effect = lower value | activity change, % at 57.5 µM; in the data active means activity change below about -50%; inconclusive means mostly about -30% to -49%
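THP-1 cells pretreated 1 hr with compounds (up to 57.5 uM final), then stimulated with LPS (250 ng/mL final) plus ATP (1.25 mM final); secreted IL-1B measured by AlphaLISA after 16 hr, decreased signal indicating inhibition.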
TDP1 cell noCPT – qHTS for Inhibitors of human tyrosyl-DNA phosphodiesterase 1 (TDP1): qHTS in cells in absence of CPT | DT40 Tdp1-/- hTDP1 cells, no CPT, ATP luminescence, 48 h | Potency, µM (titrated, usually from 46.2 µM), without a hit: at the top dose activity change, negative = growth inhibition, usual class: inhibitors | 420,000 compounds, 15% hits | AID 686978, 2013; further: potency means the concentration at half of the fitted maximal effect; nearly all actives have a fitted effect of over 55% in size
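A cellular qHTS used chicken DT40 cells lacking endogenous Tdp1 but carrying stably transfected human TDP1. Compounds were applied without camptothecin, and cell growth kinetics were judged by ATP-dependent luminescence after ≥48 hr.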
* marks the source's active call; other numbers are inactive results; u = inconclusive; x = not tested or not shown; [ ] = remark or other dose. Unless noted, the call rests on the fitted dose curve; in most records, active means well fitted curve in the direction sought with a large enough effect; inconclusive means small, poorly fitted or top-dose-only effect, or another doubt; inactive means no such curve, though single readings can be large; an effect the other way counts as inactive or inconclusive. Unless noted, on the % scale 0 is the no-effect control and ±100 the full control effect.

SMILES	RORgamma inh	DT40 TDP1 CPT	Gal4-VP16 FLuc	LDHA block	IL1B secr inh	TDP1 cell noCPT
Cc1cccc(Nc2cc(C)nc3nc(Cc4ccc(Cl)cc4)nn23)c1	x	21µM*	x	-2	x	u
COCC(C)NCC(=O)NC(C)CCc1ccccc1 (stereo unspecified)	19%[10 µM]	-1%	0%	-30*	9	-26%
COc1cccc2cc(C(=O)NCc3ccco3)c(=Nc3ccc(C(=O)O)cc3)oc12	u	u	-11%	0	-85*	16µM*
Cc1ccccc1C[n+]1cccc2ccccc21	x	u	x	-8	35	15µM*
Cc1cc(C(=O)NC(C)c2cccc(OC(F)F)c2)sc1C (stereo unspecified)	x	x	x	5	x	x
COc1ccc(/C=C/C(=O)c2c(C)cc(C)[nH]c2=O)c2ccccc12	u	u	14µM*	-1	-99*	u
COc1ccc(CC(=O)Nc2c(C(=O)N3CCN(c4ccccc4OC)CC3)oc3ccccc23)cc1OC	-4%	u	-4%	1	22	23µM*
CCc1nnc2c3ccccc3nc(Nc3cc(C)cc(C)c3)n12	x	6.5µM*	x	-10	x	3.7µM*
COc1cc(CN2CCN(c3cccc(Cl)c3)CC2)cc(OC)c1OC	-29%	7.3µM*	-15%	-19	34	5.8µM*
CCOC(=O)Cc1c(C)nc2c(-c3cccc(Br)c3)c[nH]n2c1=O	4.5µM*	9.2µM*	14µM*	-7	36	4.1µM*
Cc1oc(-c2ccccc2)nc1C(=O)NCC(C)(C)N1CCOCC1	x	x	x	4	x	x
COc1cc(NC(=O)C2CCC(CNc3c(N4CCCCC4)c(=O)c3=O)CC2)cc(OC)c1 (stereo unspecified)	28%	-8%	1%	-1	-7	u
O=C(Nc1cccc(Cl)c1)Nc1nnc(CC2=CCCCC2)s1	u	4.6µM*	u	-4	43	18µM*
CSc1ccc(/C=C(\C#N)C(=O)NC2CCCCC2)cc1	-9%	u	5%	-5	-5	21µM*
CC(C)c1ccc(NC(=O)c2cnc3sc(N4CCCC4)nn3c2=O)cc1	x	2.9µM*	x	-1	x	2.1µM*
Cc1cccc(N(C)S(=O)(=O)c2cc(-c3cc(C)no3)ccc2C(C)C)c1	x	x	x	9	x	x
CCN(C(=O)CSc1ncccc1C(=O)OC(C)C)c1cccc(C)c1	u	21µM*	u	-7	-20	u
N#Cc1c(N2CCCC2)nc(N)c2c(N)nc(N3CCCC3)cc12	8.9µM*	u	-6%	34	u	18µM*
C[C@H](NC(=O)OC(C)(C)C)c1nnc(SCC(=O)Nc2cccc(Cl)c2)o1	6%	-25%	-9%	-15	-1	17%
Cc1ccccc1S(=O)(=O)N1C[C@H]2CON(C)[C@H]2C[C@H]1c1cccc(N2CCOCC2)c1	x	-11%	x	6	-9	-16%
COc1cc(C23CCCN(CCC(C(C)(C)C)C2)C32OCCO2)cc(OC)c1OC (stereo unspecified)	x	u	x	3	-2	23µM*
COc1cccc(Cn2nnc(C(=O)Nc3ccc(C)cc3)c2N)c1	7%	-14%	-3%	-3	u	-14%
Cc1ccc(CC2SC(=O)NC2=O)cc1Cl (stereo unspecified)	u	-5%	-15%	0	1	4%
COc1cc(Br)cc(/C=N/NC(=O)Cc2ccc(C(F)(F)F)cc2[N+](=O)[O-])c1O	0.14µM*	1.8µM*	0.35µM*	2	76	2.6µM*
CCCCNc1c(-c2cccc(-c3cc(C(C)=O)cs3)c2)nc2cc(C)ccn12	x	u	x	0	-80*	u
SMILES	RORgamma inh	DT40 TDP1 CPT	Gal4-VP16 FLuc	LDHA block	IL1B secr inh	TDP1 cell noCPT
CCOCCCNCc1ccc(F)cc1Cl	x	x	x	5	x	x
Cc1nccn1CCN(C)Cc1cn(Cc2ccccc2)nc1-c1ccc2c(c1)OCO2	-26%	u	2%	-1	-10	u
Cc1oc(-c2nc(C#N)c(NCc3cccnc3)o2)cc1S(=O)(=O)N(C)c1ccccc1	x	x	x	-9	x	x
Cc1ccc2c(c1)sc[n+]2Cc1ccccc1	u	13µM*	-13%	-4	13	13µM*
O=C(COC(=O)C(Cc1ccccc1)N1C(=O)C2C3C=CC(C4CC34)C2C1=O)c1ccc(Oc2c(Cl)cccc2[N+](=O)[O-])cc1 (stereo unspecified)	x	x	x	0	x	x
O=C(NC1CC1)c1cc2occc2n1Cc1ccccc1F	x	x	x	1	x	x
C=CC[C@@H](CC(=O)N[C@H](CO)Cc1ccccc1)C(=O)N[C@H](COC(=O)[C@@H](CC=C)Cc1ccc(F)cc1)C(C)(C)C	x	u	x	2	u	u
COc1ccc(C(=O)c2sc3nc(-c4ccccc4)ccc3c2N)cc1OC	-43%	16µM*	u	-11	15	13µM*
O=C(Nc1ccccc1Oc1ccccc1)C1=COCCO1	x	-6%	x	-2	13	-6%
CC(C)CC(NC(c1ccccc1)(c1ccccc1)c1ccccc1)C(=O)O (stereo unspecified)	x	x	x	1	x	x
O=C(N/N=C/c1ccsc1)c1cccc(C(F)(F)F)c1	x	x	x	3	x	x
COc1cccc(-n2ccn(Cc3c(F)cccc3Cl)c(=O)c2=O)c1	x	x	x	3	x	x
Cc1ccc(-c2cc3nc(C)cc(N4CCN(C(=O)c5ccoc5)CC4)n3n2)cc1	x	u	x	-4	-20	18µM*
